Test results taken from PubChem BioAssay (NCATS).
“And” between values parts separate entries of the source, which are not always exact repeats. Identical values can stand only once. Inconclusive results are not listed. The source made the active and inactive calls. Unless noted, calls follow the shape of the dose curve; as a rule, active = well fitted curve in the direction sought with a large enough effect; inconclusive = small, poorly fitted or top-dose-only effect, or another doubt; inactive = no such curve, though single readings can be large; an effect the other way counts as inactive or inconclusive.

Assays:
[1] = target: Cellular tumor antigen p53 (Homo sapiens) (UniProt P04637); assay: Primary qHTS for small molecule compounds that upregulate eGFP-tagged delta133p53alpha (in N-terminal) cells. (AID 2060322); details: NCI-H358 eGFP-delta133p53alpha fluorescence, 24 h; activation: stronger effect = higher value;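 also: cells pre-induced with doxycycline then dosed without doxycycline; series mostly up to about 56 µM; 0% = DMSO vehicle and 100% = reference activator; nearly all actives have a fitted effect of over 75% in size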
Sequence of Cellular tumor antigen p53 (Homo sapiens) (P04637 whole entry, looked up): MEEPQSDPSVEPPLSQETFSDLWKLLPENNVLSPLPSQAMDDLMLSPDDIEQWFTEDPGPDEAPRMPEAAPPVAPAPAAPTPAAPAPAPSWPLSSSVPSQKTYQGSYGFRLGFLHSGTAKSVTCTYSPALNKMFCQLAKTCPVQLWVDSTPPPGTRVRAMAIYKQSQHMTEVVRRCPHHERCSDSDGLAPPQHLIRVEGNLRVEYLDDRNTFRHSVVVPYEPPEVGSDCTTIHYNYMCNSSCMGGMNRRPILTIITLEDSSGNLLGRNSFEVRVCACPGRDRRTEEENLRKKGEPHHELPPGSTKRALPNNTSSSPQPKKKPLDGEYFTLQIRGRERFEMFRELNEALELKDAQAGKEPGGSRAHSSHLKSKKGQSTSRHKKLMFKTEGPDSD
Method in brief: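 NCI-H358 cells pre-induced 24 h with 10 ng/ml doxycycline for eGFP-delta133p53alpha, plated dox-free and exposed 24 h at 37C to titrated compounds. Fixed, Hoechst-stained; gated GFP peak intensity by laser scanning cytometry, normalized to DMSO (0%) and 57.5 uM 5-azacytidine (100%).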

[2] = target: Cellular tumor antigen p53 (Homo sapiens) (UniProt P04637); assay: Primary qHTS for small molecule compounds that upregulate eGFP-tagged delta133p53alpha (in C-terminal) cells. (AID 2060324);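 also: 0% = DMSO wells and 100% = 57.5 µM 5-azacytidine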
Method in brief: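 Read-out: gated-cell GFP peak intensity (laser scanning cytometer), plate-normalized with DMSO as 0% activity, after 24 h compound exposure at 37C. Cells were C-terminal eGFP-tagged delta133p53alpha NCI-H358, doxycycline-induced (100 ng/ml, 24 h) before plating.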

[3] = target: Aldehyde dehydrogenase, mitochondrial (Homo sapiens) (UniProt P05091); assay: qHTS for Inhibitors of the Aldehyde Dehydrogenase Family (ALDH2) Validation screens (AID 2061302; active = well fitted inhibition curve with a large enough effect; title and protocol of this record describe different tests;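 also: plate controls were DMSO vehicle for no effect and maximal DPI positive control response for full effect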)
[4] = target: Retinaldehyde dehydrogenase 3 (Homo sapiens) (UniProt P47895); assay: qHTS for Inhibitors of the Aldehyde Dehydrogenase Family (ALDH1A3) Validation screen (AID 2061312); also: % is scaled to controls: 0 for no effect and ±100 for the full control effect; nearly all actives have a fitted effect of over 45% in size

COc1cc([C@@H]2c3cc4c(cc3[C@H](O)C3COC(=O)[C@@H]32)OCO4)cc(OC)c1OC (stereo partly drawn)
inactive: activation [1] -47.3% | Potency [2] | Potency [3] | Potency [4]

c1ccc2nc(C3=NCCN3)ccc2c1
inactive: activation [1] 5.83% | Potency [2] | Potency [3] | Potency [4]

N[C@H](C(=O)O)c1cc(O)cc(O)c1
inactive: activation [1] -2.9% | Potency [2] | Potency [3] | Potency [4]

O=C(CCSCc1ccco1)NNC(=O)N1Cc2ccccc2Oc2ccc(Cl)cc21
inactive: activation [1] 22% | Potency [2] | Potency [3] | Potency [4]

CC(C)NC[C@H](O)COc1ccc(CC(N)=O)cc1
inactive: activation [1] -18.8% | Potency [2] | Potency [3] | Potency [4]

Cc1ccccc1C(OCCN(C)C)c1ccccc1 (stereo not drawn)
inactive: activation [1] 0.562% and -27.9% | Potency [2] | Potency [3] | Potency [4]

O=C(O)c1cc2cc(F)ccc2[nH]1
inactive: activation [1] -70.8% | Potency [2] | Potency [3] | Potency [4]

Clc1nccc2c1ccc1ccccc12
inactive: activation [1] -42.2% | Potency [2] | Potency [3] | Potency [4]

Nc1ncnc2c1nc(Br)n2C1OC2COP(=O)(O)O[C@@H]2C1O (stereo partly drawn)
inactive: activation [1] -6.56% | Potency [2] | Potency [3] | Potency [4]

CCCCCCC/C=C\CCCCCCCCC(=O)O
inactive: activation [1] -38.4% | Potency [2] | Potency [3] | Potency [4]

COC(=O)C1=C(C)NC(C)=C([N+](=O)[O-])C1c1ccccc1C(F)(F)F (stereo not drawn)
inactive: activation [1] -39.9% | Potency [2] | Potency [3] | Potency [4]

CN1[C@@H](CC(=O)c2ccccc2)CCC[C@H]1C[C@H](O)c1ccccc1
inactive: activation [1] 1.49% | Potency [2] | Potency [3] | Potency [4]
